According to PubChem BioAssay AID1030 (National Center for Advancing Translational Sciences (NCATS), 2008):
About 16,000 (7.3%) of roughly 220,000 compounds were called active. Inconclusive results (about 25%) are left out. This excerpt belongs to a sample that is enriched for actives. Unmarked numbers belong to inactive results. The call rests on the fitted dose curve; in most records, active means well fitted inhibition curve with a large enough effect (not every such curve was filed as active); inconclusive means small, poorly fitted or top-dose-only effect, or another doubt; inactive means no such curve, though single readings can be large or run the other way.

target: Aldehyde dehydrogenase 1A1 (Homo sapiens) (UniProt P00352); test: qHTS Assay for Inhibitors of Aldehyde Dehydrogenase 1 (ALDH1A1); conditions: Purified ALDH1A1, NADH fluorescence, propionaldehyde substrate; series mostly up to 75.3 µM; activity, negative = inhibition: at the top concentration;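 on activity, negative = inhibition: plate controls were no enzyme wells and a reference inhibitor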
Potency means the concentration at half of the fitted maximal effect.

Chain of Aldehyde dehydrogenase 1A1 (Homo sapiens) (P00352 whole entry, looked up): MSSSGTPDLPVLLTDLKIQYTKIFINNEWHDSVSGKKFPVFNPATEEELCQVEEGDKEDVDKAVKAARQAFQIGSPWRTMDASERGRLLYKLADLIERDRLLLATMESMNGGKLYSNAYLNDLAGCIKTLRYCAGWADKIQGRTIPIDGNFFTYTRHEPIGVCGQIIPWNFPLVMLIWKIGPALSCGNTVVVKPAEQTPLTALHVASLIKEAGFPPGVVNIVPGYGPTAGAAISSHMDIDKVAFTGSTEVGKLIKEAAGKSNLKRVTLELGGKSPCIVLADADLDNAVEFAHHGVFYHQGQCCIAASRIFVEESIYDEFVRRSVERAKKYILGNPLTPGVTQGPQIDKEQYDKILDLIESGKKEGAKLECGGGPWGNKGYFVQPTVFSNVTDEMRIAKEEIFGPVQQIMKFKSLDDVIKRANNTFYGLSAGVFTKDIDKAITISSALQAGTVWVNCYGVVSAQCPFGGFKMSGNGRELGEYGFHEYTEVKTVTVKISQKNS

| SMILES | activity, negative = inhibition [%] | Potency |
| --- | --- | --- |
| O=C(Nc1ccccc1)c1nnsc1S(=O)(=O)c1ccc(Cl)cc1 | – | 2.24 µM (active) |
| Cc1cc(C)c2c(-n3cccc3)c(NC(=O)OCc3ccccc3)sc2n1 | 5.3 | – |
| COc1ccc(C(=O)NC(Cc2ccc(OC(=O)c3ccc(OC)cc3)cc2)C(=O)O)cc1 (configuration not stated) | -7.25 | – |
| COC(=O)c1cc(Cl)c(NC(=O)c2ccco2)cc1OC | -8.38 | – |
| O=C(N/N=C/c1ccco1)c1ccc(C(=O)N/N=C/c2ccco2)o1 | -3.13 | – |
| CCCOc1ccc(N2C(=O)CC(N(CCc3ccc(S(N)(=O)=O)cc3)C(C)=O)C2=O)cc1 (configuration not stated) | -10.9 | – |
| CC(C)(C)NC(=O)c1cc(NC(=O)c2ccco2)cc(NC(=O)c2ccco2)c1 | 13.8 | – |
| CC(=O)c1ccc(NC(=O)CSC(=S)N2CCCC2)cc1 | -1.69 | – |
| O=C(Cc1ccc(Br)cc1)N1CCN(c2ccccn2)CC1 | 3.87 | – |
| COc1cc(OC)nc(NC(=O)CCl)n1 | 3.91 | – |
| Oc1cc(O)c2c(c1)OC(c1ccc(O)c(O)c1)C(O)C2 (configuration not stated) | – | 10 µM (active) |
| Cc1ccc(Cl)c(NC(=O)CN2CCN(C=O)CC2)c1 | 6.92 | – |
| Cc1cccc(COc2ccccc2/C=N/Nc2ccc([N+](=O)[O-])cc2)c1 | -2.85 | – |
| OC(COc1cccc(OCC(O)CN2CCCC2)c1)CN1CCCC1 (configuration not stated) | -4.35 | – |
| CCCN(CCC)c1ccc(C(O)c2nnc(-c3ccccc3)o2)cc1 (configuration not stated) | -8.68 | – |
| Cc1ccccc1CN(c1ccc(C(=O)NCC2CCCO2)cc1)S(C)(=O)=O (configuration not stated) | 10.6 | – |
| CCOC(=O)c1ccc(NC(=O)CSc2nnc(COc3ccccc3OC)n2C)cc1 | -5.96 | – |
| COc1ccc(C2/C(=C(/O)c3ccc(OC(C)C)cc3)C(=O)C(=O)N2CCCN2CCOCC2)cc1 (configuration not stated) | – | 25.1 µM (active) |
| C/C(Cl)=C\Cn1c(Nc2cccc(C)c2)nc2c1c(=O)n(C)c(=O)n2C | – | 20 µM (active) |
| CCCCCCCC[C@@H](O)/C=C/C=C/C=C\[C@@H](O)CCCC(=O)O | 12.3 | – |
| C[C@@H](C(=O)N1CCNCC1)n1cc(CCC(=O)O)nn1 | 0.0753 | – |
| CC(=O)Nc1cccc(-c2nc3ccccc3s2)c1C | -0.337 | – |
| COCCOC(=O)C1=C(C)Nc2nc(C)nn2C1c1ccccc1 (configuration not stated) | 12.5 | – |
| CCn1c2ccccc2c2cc(NC(=O)COC(=O)c3ccccc3Br)ccc21 | 1.6 | – |
| N/C(=N\OC(=O)Cc1ccccc1[N+](=O)[O-])c1ccc(Br)cc1 | -19.8 | – |
| N=C1C(c2nc3ccccc3s2)=C(O)CN1NC(=O)c1ccc([N+](=O)[O-])cc1 | – | 1.78 µM (active) |

| SMILES | activity, negative = inhibition [%] | Potency |
| --- | --- | --- |
| Cc1ccc(C)c(NC(=S)NCC(c2cccnc2)N2CCOCC2)c1 (configuration not stated) | -2.08 | – |
| Cc1ccc(-n2c(Cc3cccs3)nnc2SCC(=O)OC(C)C)cc1 | – | 5.62 µM (active) |
| CCc1c(-c2ccccc2)nc(N)c(C#N)c1-c1cccs1 | -1.42 | – |
| COc1ccc(NC(=O)N2CCCC(c3nc(-c4ccc(F)cc4)no3)C2)cc1 (configuration not stated) | -1.81 | – |
| O=C(NNS(=O)(=O)c1ccccc1C(F)(F)F)c1cc2ncc(C(F)(F)F)cc2s1 | 6.32 | – |
| CCC(=O)c1ccc(OCC(O)Cn2nc(C)c(C(C)=O)c2C)cc1 (configuration not stated) | 6.23 | – |
| Cc1ccccc1OCCOc1ccc([N+](=O)[O-])cc1/C=N/n1cnnc1 | 1.94 | – |
| O=[N+]([O-])c1ccc2oc(-c3cccc(O)c3)nc2c1 | 3.55 | – |
| O=C(Cn1cc(C(F)(F)F)ccc1=O)N/N=C/c1ccc(Cl)cc1Cl | 2.83 | – |
| COc1cccc(CC(=O)N2CCCC(CCC(=O)N3CCN(c4ccccn4)CC3)C2)c1 (configuration not stated) | 2.51 | – |
| O=C(O)CCC(=O)N(Cc1cccs1)Cc1cccs1 | -4.78 | – |
| CN1CCN(C(=O)/C(=C\c2ccc3c(c2)OCO3)NC(=O)c2cccs2)CC1 | -0.635 | – |
| COC(=O)c1ccc(NC(=O)CSc2nnc(Cc3cccn3C)n2-c2ccc(F)cc2)cc1 | – | 22.4 µM (active) |
| Cc1cccc(C(=O)Nc2ccc(CC(=O)O)cc2)c1 | -3.62 | – |
| CC(=O)c1ccc2c(c1)OCCOCCOc1ccc(C(C)=O)cc1OCCOCCO2 | 5.45 | – |
| Nc1ncnc(Nc2cccc(Cl)c2Cl)n1 | -11.2 | – |
| C=C(Cl)COC(=O)C1C2C=CC(C2)C1C(=O)O (configuration not stated) | – | 17.8 µM (active) |
| N#Cc1c(-c2ccc(Cl)cc2)c2c([nH]c1=S)CCCC2 | 18.4 | – |
| Cc1ccc(NC(=S)N(CCCN2CCC(C)CC2)Cc2ccco2)cc1 | -7.69 | – |
| Cc1cccc(NC(=O)c2cccc(C(F)(F)F)c2)c1 | 4.83 | – |
| Cc1cc(/C=C2/SC(=O)N(CC(=O)N3CCCC3)C2=O)ccc1N1CCOCC1 | 5.53 | – |
| C/C(=N\NC(=O)c1ccccc1C)c1ccc(N2CCOCC2)cc1 | 5.33 | – |
| Cc1oc2cc([N+](=O)[O-])c(O)c([N+](=O)[O-])c2c1C(=O)c1ccc(Br)cc1 | -15.7 | – |
| COc1ccc(OCC(=O)Nc2ccc(N3CCC(C)CC3)cc2)cc1 | 9.23 | – |
| CCN(CC)S(=O)(=O)c1ccc(N2CCOCC2)c(NC(=O)C2COc3ccccc3O2)c1 (configuration not stated) | 9.44 | – |
| CCCN(CCC)CCCNC(=O)CNC(=O)c1nn(-c2ccc(OC)cc2)c(=O)c2ccccc12 | -5.06 | – |
